Results: PubChem BioAssay
The source made the active and inactive calls.

What was measured:
[1] = molecular target: Albumin (Bos taurus) (UniProt P02769); assay: bovine serum albumin binders on microarray, profiling panel, artefact control for SMM control protein annotation, biochemical, small-molecule microarray, Alexa647 label, 635/667 nm fluorescence (AID 1118); settings: BSA-A647 binding, fluorescence 635 nm, higher = more signal;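 further: score merges 667 nm emission intensity and signal-to-noise per printed compound spot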
Sequence of Albumin (Bos taurus) (P02769 whole entry, looked up): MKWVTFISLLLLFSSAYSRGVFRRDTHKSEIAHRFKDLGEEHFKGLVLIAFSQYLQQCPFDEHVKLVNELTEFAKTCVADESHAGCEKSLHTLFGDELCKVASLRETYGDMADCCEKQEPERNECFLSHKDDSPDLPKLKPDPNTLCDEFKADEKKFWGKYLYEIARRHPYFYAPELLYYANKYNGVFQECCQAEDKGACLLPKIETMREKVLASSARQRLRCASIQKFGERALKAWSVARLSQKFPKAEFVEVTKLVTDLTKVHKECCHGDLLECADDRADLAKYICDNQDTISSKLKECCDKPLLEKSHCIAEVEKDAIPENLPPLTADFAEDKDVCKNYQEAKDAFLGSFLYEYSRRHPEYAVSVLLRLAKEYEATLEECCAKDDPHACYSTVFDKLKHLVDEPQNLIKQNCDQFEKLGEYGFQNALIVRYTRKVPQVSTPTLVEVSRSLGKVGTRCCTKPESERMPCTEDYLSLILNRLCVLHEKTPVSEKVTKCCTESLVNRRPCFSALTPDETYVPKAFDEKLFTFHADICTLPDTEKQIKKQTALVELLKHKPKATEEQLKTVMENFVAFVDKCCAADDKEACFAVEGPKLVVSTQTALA

[2] = small-molecule microarray binders of probe aXIP, primary screen, biochemical, NeuroSMM set, 635/667 nm fluorescence (AID 1119); settings: higher = more signal, called active from +8 up or from −8 down;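 further: probe is the protein aXip251-270 applied at 1 µg/mL to compound-printed slides; binding of probe to printed compounds measured as 667 nm fluorescence plus signal to noise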
[3] = small-molecule binders of probe aNOTCH3, primary screen, biochemical, small-molecule microarray, 635/667 nm fluorescence (AID 1120); settings: higher = more signal;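 further: probe is a biotin-tagged antibody raised against NOTCH3 rather than NOTCH3 protein; score merges spot fluorescence near 667 nm with spot signal to noise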
[4] = small-molecule binders of probe aNOTCH2, primary screen, biochemical, small-molecule microarray, 635/667 nm fluorescence (AID 1121); settings: higher = more signal;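 further: score merges feature fluorescence read at 667 nm with its signal to noise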
[5] = molecular target: Carbonic anhydrase 2 (Homo sapiens) (UniProt P00918); assay: CAII small-molecule binders, profiling panel, biochemical, small-molecule microarray, Alexa647-labelled CAII (AID 1122); settings: CAII-A647 binding fluorescence, higher = more signal
[6] = COS7 lysate on small-molecule microarray, probe aHis, 635 nm (AID 1123); settings: COS7 cell lysate, fluorescence, higher = more signal;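 further: z-score combines 667nm fluorescence intensity with signal-to-noise per printed compound spot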
[7] = compound binding in COS7 lysate, probe aLAP1, primary screen, cell lysate, small-molecule microarray (AID 1124); settings: probe aLAP1, fluorescence, higher = more signal;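 further: lysate comes from COS7 cells expressing LAP1 and is applied at 0.3 µg/mL; score merges spot fluorescence near 667 nm with signal-to-noise over triplicate slides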
[8] = system: Sam68 (KHDRBS1); assay: Sam68 small-molecule binders, primary screen, biochemical, small-molecule microarray, 635 nm fluorescence (AID 1125); settings: small-molecule microarray binding, higher = more signal;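 further: score merges 667 nm channel intensity with signal to noise over triplicate slides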
[9] = system: Chordin-like protein 2 (CHRDL2); assay: CHRDL2 small-molecule binders, primary screen, biochemical, small-molecule microarray, 635 nm fluorescence (AID 1126); settings: small-molecule microarray binding, fluorescence 635 nm; higher = more signal;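 further: printed compound slides probed with Chrdl2 protein at 4 µg/mL for 1 h at 4 C; score merges 667 nm emission intensity with signal to noise over three replicate slides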
[10] = molecular target: Concanavalin-A (Canavalia ensiformis) (UniProt P02866); assay: ConA small-molecule binders, primary screen, artefact control for SMM control protein annotation, biochemical, small-molecule microarray, Alexa647 label, 635 nm (AID 1127); settings: ConA-A647 binding fluorescence, higher = more signal;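 further: z combines 667 nm emission intensity with signal-to-noise across three replicate slides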
Sequence of Concanavalin-A (Canavalia ensiformis) (P02866 whole entry, looked up): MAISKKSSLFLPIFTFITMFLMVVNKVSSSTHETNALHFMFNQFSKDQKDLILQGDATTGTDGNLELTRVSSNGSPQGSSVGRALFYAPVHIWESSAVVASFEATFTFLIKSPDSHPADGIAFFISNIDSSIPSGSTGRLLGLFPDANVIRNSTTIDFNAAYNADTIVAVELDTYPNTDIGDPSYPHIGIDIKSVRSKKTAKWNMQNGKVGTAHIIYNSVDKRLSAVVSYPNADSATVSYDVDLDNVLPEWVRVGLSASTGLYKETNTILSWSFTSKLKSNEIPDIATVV

[11] = anti-His antibody binders, primary screen, artefact control for SMM control protein annotation, biochemical, small-molecule microarray, 635 nm fluorescence (AID 1128); settings: anti-His Alexa647 antibody binding, higher = more signal;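 further: score merges feature fluorescence with signal-to-noise for each printed compound spot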
[12] = system: Human papillomavirus type 1a E7 protein (residues 1-88); assay: HPV1a E7 small-molecule binders, primary screen, biochemical, small-molecule microarray, residues 1-88, 635 nm (AID 1129); settings: small-molecule microarray binding, fluorescence 635 nm; higher = more signal
[13] = molecular target: Focal adhesion kinase 1 (Homo sapiens) (UniProt Q05397); assay: small-molecule microarray binders of FAK, primary screen, biochemical, 635/667 nm fluorescence, BSA, DTT (AID 1130); settings: PTK2 binding, 635 nm fluorescence, higher = more signal;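 further: composite of spot emission at 667 nm and signal to noise over triplicate slides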
Sequence of Focal adhesion kinase 1 (Homo sapiens) (Q05397 whole entry, looked up): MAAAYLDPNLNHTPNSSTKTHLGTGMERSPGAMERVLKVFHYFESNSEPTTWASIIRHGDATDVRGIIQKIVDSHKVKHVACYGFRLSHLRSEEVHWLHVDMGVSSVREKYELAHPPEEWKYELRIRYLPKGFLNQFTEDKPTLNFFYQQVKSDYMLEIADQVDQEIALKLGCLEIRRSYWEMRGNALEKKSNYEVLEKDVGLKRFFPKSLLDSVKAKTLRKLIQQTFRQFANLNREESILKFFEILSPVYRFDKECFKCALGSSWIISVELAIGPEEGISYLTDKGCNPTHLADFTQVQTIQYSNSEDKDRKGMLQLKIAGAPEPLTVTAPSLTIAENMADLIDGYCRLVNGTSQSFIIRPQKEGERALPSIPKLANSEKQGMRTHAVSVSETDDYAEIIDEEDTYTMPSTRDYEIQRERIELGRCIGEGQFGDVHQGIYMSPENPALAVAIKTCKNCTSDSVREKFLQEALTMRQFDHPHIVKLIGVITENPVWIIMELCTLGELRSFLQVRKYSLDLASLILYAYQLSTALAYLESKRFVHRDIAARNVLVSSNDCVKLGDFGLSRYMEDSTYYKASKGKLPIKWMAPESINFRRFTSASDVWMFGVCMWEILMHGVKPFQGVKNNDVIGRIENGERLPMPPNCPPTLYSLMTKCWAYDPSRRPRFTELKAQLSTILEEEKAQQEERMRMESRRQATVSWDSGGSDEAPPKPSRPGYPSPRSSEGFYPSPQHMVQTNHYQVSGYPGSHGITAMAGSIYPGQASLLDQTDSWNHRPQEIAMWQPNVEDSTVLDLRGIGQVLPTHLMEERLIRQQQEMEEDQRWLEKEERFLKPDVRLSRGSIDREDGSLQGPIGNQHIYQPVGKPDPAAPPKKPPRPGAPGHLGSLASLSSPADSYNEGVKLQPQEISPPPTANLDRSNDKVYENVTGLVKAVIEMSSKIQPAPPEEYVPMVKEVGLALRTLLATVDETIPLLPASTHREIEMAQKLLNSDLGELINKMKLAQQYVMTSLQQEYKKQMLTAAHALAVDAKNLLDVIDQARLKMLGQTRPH

[14] = system: Fibrinogen (Alexa647-labelled); assay: fibrinogen binders on compound microarrays, profiling panel, artefact control for SMM control-protein annotation, biochemical, small-molecule microarray, 635/667 nm fluorescence (AID 1131); settings: fibrinogen-A647 binding fluorescence, higher = more signal;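 further: z-score merges 667 nm fluorescence with per-spot signal-to-noise over triplicate slides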
[15] = molecular target: Follistatin (Homo sapiens) (UniProt P19883); assay: follistatin binders on small-molecule microarrays, primary screen, biochemical, small-molecule microarray, 635/667 nm fluorescence (AID 1132); settings: FST binding, 635 nm fluorescence, higher = more signal
Sequence of Follistatin (Homo sapiens) (P19883 whole entry, looked up): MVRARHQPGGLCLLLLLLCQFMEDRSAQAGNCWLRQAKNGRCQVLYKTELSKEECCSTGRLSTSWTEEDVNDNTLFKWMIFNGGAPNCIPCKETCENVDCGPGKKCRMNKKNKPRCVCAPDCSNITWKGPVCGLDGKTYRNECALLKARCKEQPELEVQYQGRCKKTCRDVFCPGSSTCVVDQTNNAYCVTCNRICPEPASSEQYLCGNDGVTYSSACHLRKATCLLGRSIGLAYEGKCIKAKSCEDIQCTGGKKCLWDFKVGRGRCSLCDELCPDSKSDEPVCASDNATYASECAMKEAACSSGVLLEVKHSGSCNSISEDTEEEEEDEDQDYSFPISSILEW

[16] = molecular target: Fibroblast growth factor 2 (Homo sapiens) (UniProt P09038); assay: FGF2 binders on small-molecule microarrays, primary screen, biochemical, small-molecule microarray, 635/667 nm fluorescence (AID 1133); settings: small-molecule microarray binding, FGF2, fluorescence 635/667; higher = more signal
Sequence of Fibroblast growth factor 2 (Homo sapiens) (P09038 whole entry, looked up): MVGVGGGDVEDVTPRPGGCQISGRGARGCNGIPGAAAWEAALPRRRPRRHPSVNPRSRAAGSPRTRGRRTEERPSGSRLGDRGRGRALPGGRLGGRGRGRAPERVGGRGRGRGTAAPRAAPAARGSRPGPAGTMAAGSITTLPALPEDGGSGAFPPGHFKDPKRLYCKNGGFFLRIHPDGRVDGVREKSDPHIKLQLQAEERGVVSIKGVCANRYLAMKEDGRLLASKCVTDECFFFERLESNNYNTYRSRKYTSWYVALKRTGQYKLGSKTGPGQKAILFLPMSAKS

[17] = mitochondrial membrane potential change in A549 cells, profiling panel, cell-based, JC-1 fluorescence, basal, 24 h, 100 nL (AID 1138); settings: higher = more signal;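 further: A549 lung adenocarcinoma cells under basal conditions with no added stimulus; test concentration not given here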
[18] = system: Lefty1; assay: Lefty1 binders on small-molecule microarrays, primary screen, biochemical, small-molecule microarray, 635/667 nm fluorescence (AID 1139); settings: small-molecule microarray binding, fluorescence 635/667; higher = more signal
[19] = system: wheat germ agglutinin (Triticum aestivum), Alexa647-labelled; assay: wheat germ agglutinin binders on compound microarrays, profiling panel, artefact control for SMM control-protein annotation, biochemical, small-molecule microarray, 635/667 nm fluorescence (AID 1140); settings: WGA-A647 binding, 635 nm fluorescence, higher = more signal;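 further: score merges 667 nm feature emission with signal to noise over triplicate slides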
[20] = molecular target: Luciferin 4-monooxygenase (Photinus pyralis) (UniProt P08659); assay: firefly luciferase enzyme inhibitors, primary screen, biochemical, luminescence, purified enzyme, 2006 set (AID 1141); settings: SteadyGlo luminescence, 30 min, higher = more signal, called active from +8 up or from −8 down;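 further: cell-free assay with purified firefly luciferase at 100 ng per well in PBS; test concentration not given here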
Sequence of Luciferin 4-monooxygenase (Photinus pyralis) (P08659 whole entry, looked up): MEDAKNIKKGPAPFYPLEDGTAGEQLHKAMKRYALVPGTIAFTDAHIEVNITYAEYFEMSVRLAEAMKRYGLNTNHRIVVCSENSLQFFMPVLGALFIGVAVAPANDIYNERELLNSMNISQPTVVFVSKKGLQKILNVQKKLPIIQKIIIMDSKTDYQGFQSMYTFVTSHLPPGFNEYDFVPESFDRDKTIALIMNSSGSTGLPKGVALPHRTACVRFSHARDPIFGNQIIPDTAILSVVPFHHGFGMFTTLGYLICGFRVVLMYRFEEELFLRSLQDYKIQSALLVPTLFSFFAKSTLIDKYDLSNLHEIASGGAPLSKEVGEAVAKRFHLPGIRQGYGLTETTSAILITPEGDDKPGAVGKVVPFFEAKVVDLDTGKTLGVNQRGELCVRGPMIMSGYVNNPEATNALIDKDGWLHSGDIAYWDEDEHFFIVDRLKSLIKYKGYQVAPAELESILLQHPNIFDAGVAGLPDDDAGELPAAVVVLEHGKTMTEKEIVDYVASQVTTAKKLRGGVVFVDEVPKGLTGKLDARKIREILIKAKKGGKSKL

SMILES: CO[C@H]1COC(=O)CC=C[C@@H](C)COC(=O)[C@H]2CCCN2C(=O)CC=C[C@H]1C
- composite z-score [1]: -0.893
- composite Z-score [2]: 0.297 (inactive)
- composite z-score [3]: -0.122
- composite z-score [4]: -0.166
- composite z-score [5]: -0.516
- composite z-score [6]: -0.916
- composite z-score [7]: 0.449
- composite z-score [8]: 0.536
- composite z-score [9]: 1.19
- composite z-score [10]: -0.923
- composite z-score [11]: -0.19
- composite z-score [12]: -1.54
- composite z-score [13]: -0.0701
- composite z-score [14]: -1.05
- composite z-score [15]: 1.46
- composite z-score [16]: 1.96
- z-score [17]: 1.06
- composite z-score [18]: 1.68
- composite z-score [19]: -0.604
- z-score [20]: -1.32 (inactive)

SMILES: COC(=O)[C@@H]1CC[C@H](C)[C@@H](c2ccc(Br)cc2)N1C[C@H](O)CN=[N+]=[N-]
- composite z-score [1]: 0.0539
- composite Z-score [2]: 0.486 (inactive)
- composite z-score [3]: -0.0219
- composite z-score [4]: -0.12
- composite z-score [5]: -0.109
- composite z-score [6]: 0.653
- composite z-score [7]: 0.475
- composite z-score [8]: -0.0747
- composite z-score [9]: 0.101
- composite z-score [10]: -0.35
- composite z-score [11]: 0.383
- composite z-score [12]: -0.459
- composite z-score [13]: 0.709
- composite z-score [14]: 0.118
- composite z-score [15]: -0.117
- composite z-score [16]: 0.0395
- z-score [17]: -0.821
- composite z-score [18]: 0.17
- composite z-score [19]: 0.162
- z-score [20]: -0.169 (inactive)

SMILES: CO[C@@H](C(C)C)[C@@H](C)C1OC(=O)CC1O (stereo not given in full)
- composite z-score [1]: -0.145
- composite Z-score [2]: 0.0923 (inactive)
- composite z-score [3]: -0.159
- composite z-score [4]: -0.166
- composite z-score [5]: -0.169
- composite z-score [6]: -0.18
- composite z-score [7]: -0.542
- composite z-score [8]: -0.22
- composite z-score [9]: -0.598
- composite z-score [10]: -0.347
- composite z-score [11]: -0.647
- composite z-score [12]: -0.579
- composite z-score [13]: 0.0539
- composite z-score [14]: -1.29
- composite z-score [15]: -0.989
- composite z-score [16]: -0.278
- z-score [17]: 0.000179
- composite z-score [18]: -0.633
- composite z-score [19]: -0.282
- z-score [20]: 0.159 (inactive)

SMILES: COc1cccc([C@H](O)Cn2cc(-c3ccc(CON=C(C)C)cc3)nn2)c1
- composite z-score [1]: 0.212
- composite Z-score [2]: -0.511 (inactive)
- composite z-score [3]: -0.0647
- composite z-score [4]: 0.127
- composite z-score [5]: -0.0261
- composite z-score [6]: -0.011
- composite z-score [7]: -0.169
- composite z-score [8]: -0.937
- composite z-score [9]: 0.0083
- composite z-score [10]: -2.65
- composite z-score [11]: 0.0043
- composite z-score [12]: -1.15
- composite z-score [13]: -0.351
- composite z-score [14]: -1.01
- composite z-score [15]: -0.46
- composite z-score [16]: -0.153
- z-score [17]: -0.442
- composite z-score [18]: -0.324
- composite z-score [19]: -0.3
- z-score [20]: 0.278 (inactive)

SMILES: CCN1C(=O)[C@H]2[C@H]3[C@H](O)[C@H](O)CC(=NO[C@H](C)c4cn([C@@H]5COC[C@H]5O)nn4)[C@@H]3CC[C@H]2C1=O
- composite z-score [1]: 0.0418
- composite Z-score [2]: -0.115 (inactive)
- composite z-score [3]: -0.0948
- composite z-score [4]: -0.04
- composite z-score [5]: -0.281
- composite z-score [6]: 0.151
- composite z-score [7]: -0.0932
- composite z-score [8]: 0.126
- composite z-score [9]: 0.244
- composite z-score [10]: -0.0703
- composite z-score [11]: -1.33
- composite z-score [12]: -0.0712
- composite z-score [13]: 0.339
- composite z-score [14]: 0.178
- composite z-score [15]: -0.537
- composite z-score [16]: 0.092
- z-score [17]: -0.444
- composite z-score [18]: 0.371
- composite z-score [19]: -0.215
- z-score [20]: 0.846 (inactive)

SMILES: O=C1C2=CC[C@H]3C(=O)N(c4ccc(F)cc4F)C(=O)[C@H]3[C@H]2[C@H](O)[C@@H]2O[C@H]12
- composite z-score [1]: 0.0384
- composite Z-score [2]: -0.778 (inactive)
- composite z-score [3]: -0.165
- composite z-score [4]: -0.118
- composite z-score [5]: -0.0649
- composite z-score [6]: -0.293
- composite z-score [7]: 0.0054
- composite z-score [8]: 0.339
- composite z-score [9]: 0.783
- composite z-score [10]: 0.469
- composite z-score [11]: 0.0402
- composite z-score [12]: 0.679
- composite z-score [13]: -0.059
- composite z-score [14]: 0.0936
- composite z-score [15]: 0.397
- composite z-score [16]: 0.34
- z-score [17]: 0.0712
- composite z-score [18]: 0.616
- composite z-score [19]: -0.0273
- z-score [20]: -0.51 (inactive)

SMILES: COCOc1ccc(Br)cc1C(=O)C=Cc1ccc2c(c1)OCO2
- composite z-score [1]: -0.0265
- composite Z-score [2]: 1.33 (inactive)
- composite z-score [3]: -0.132
- composite z-score [4]: -0.169
- composite z-score [5]: -0.321
- composite z-score [6]: -0.576
- composite z-score [7]: -0.684
- composite z-score [8]: -0.562
- composite z-score [9]: 0.525
- composite z-score [10]: -0.723
- composite z-score [11]: 0.263
- composite z-score [12]: -0.396
- composite z-score [13]: -0.141
- composite z-score [14]: 0.962
- composite z-score [15]: 0.516
- composite z-score [16]: 0.449
- z-score [17]: 2.57
- composite z-score [18]: 0.471
- composite z-score [19]: 0.69
- z-score [20]: -2.08 (inactive)

SMILES: CC(CCN1CCCc2nc(C)c(C)cc21)=NO[C@@H](C)c1cn([C@H](CO)Cc2ccccc2)nn1
- composite z-score [1]: -0.139
- composite Z-score [2]: 0.344 (inactive)
- composite z-score [3]: 0.184
- composite z-score [4]: -0.0282
- composite z-score [5]: 0.074
- composite z-score [6]: 0.531
- composite z-score [7]: -0.0771
- composite z-score [8]: 0.477
- composite z-score [9]: 0.801
- composite z-score [10]: 0.497
- composite z-score [11]: 0.14
- composite z-score [12]: 0.0974
- composite z-score [13]: 0.338
- composite z-score [14]: 0.279
- composite z-score [15]: 0.764
- composite z-score [16]: 0.957
- z-score [17]: -0.088
- composite z-score [18]: 0.671
- composite z-score [19]: 0.152
- z-score [20]: -0.224 (inactive)

SMILES: COc1ccc(COC(=O)NN=C2C[C@@H](O)[C@@H](O)[C@@H]3[C@@H]4C(=O)N([C@@H](C)c5ccccc5)C(=O)[C@@H]4CC[C@H]23)cc1
- composite z-score [1]: 0.434
- composite Z-score [2]: -0.259 (inactive)
- composite z-score [3]: 0.24
- composite z-score [4]: 0.867
- composite z-score [5]: -0.277
- composite z-score [6]: 0.232
- composite z-score [7]: -0.266
- composite z-score [8]: -0.638
- composite z-score [9]: -0.217
- composite z-score [10]: 0.0744
- composite z-score [11]: -0.485
- composite z-score [12]: -0.521
- composite z-score [13]: -0.393
- composite z-score [14]: -0.137
- composite z-score [15]: -0.528
- composite z-score [16]: -0.509
- z-score [17]: -0.419
- composite z-score [18]: -0.794
- composite z-score [19]: 0.271
- z-score [20]: 0.779 (inactive)

SMILES: C#CCCCON=C1C[C@@H](O)[C@@H](O)[C@@H]2[C@@H]3C(=O)N(C4CCCCC4)C(=O)[C@@H]3CC[C@@H]12
- composite z-score [1]: 0.42
- composite Z-score [2]: 0.0436 (inactive)
- composite z-score [3]: -0.11
- composite z-score [4]: -0.129
- composite z-score [5]: 0.621
- composite z-score [6]: 0.65
- composite z-score [7]: 0.172
- composite z-score [8]: -0.513
- composite z-score [9]: 0.422
- composite z-score [10]: 0.335
- composite z-score [11]: 0.16
- composite z-score [12]: 0.256
- composite z-score [13]: 0.394
- composite z-score [14]: 0.486
- composite z-score [15]: 0.513
- composite z-score [16]: 0.0704
- z-score [17]: -0.404
- composite z-score [18]: 0.363
- composite z-score [19]: 0.329
- z-score [20]: -0.0138 (inactive)
